High-throughput results (PubChem)
Pf growth 48h: inhibits P. falciparum growth in the first generation, 48 h; AID 504832; 310,000 tested, 5.9% active; P. falciparum luciferase growth in erythrocytes, 48 h; Potency, µM (top dose mostly 28.7 µM), inactives show top-dose activity change, negative = inhibition, hits mostly inhibitors; note: potency is the fitted concentration of half-maximal effect; % is set by controls: 0 for no effect and ±100 for the full control effect
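First compound was added to culture medium, then infected red cells at 0.1% parasitemia and 2% hematocrit (final). After incubation at 37 C under 5% CO2, luciferase detection reagent was dispensed and light output recorded.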
CHX counter: affects cycloheximide protein synthesis inhibition readout, counter-screen; cell reporter, cycloheximide protein synthesis inhibition counterscreen; max response, %; 300,000 tested, 12% active; AID 2314; in the data active = max response mostly above about 13%, no sharp cut-off; inactive = mostly below about 14%; note: read at 38.3 µM for the half of the compounds with a filed dose; 0% is about no effect
Pf growth 96h: P. falciparum growth inhibition at 96 hour, primary screen for plastid delayed-death inhibitors | P. falciparum luciferase reporter growth, 96 h | AID 504834 | 320,000 tested, 6.9% active | Potency, µM (series often up to 28.7 µM), for the others: at the top dose activity change, negative = inhibition, hits mostly inhibitors; note: potency is the fitted concentration of half-maximal effect; % is set by controls: 0 for no effect and ±100 for the full control effect
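Luminescence readout: decreased luciferase signal marks inhibited growth of reporter-expressing P. falciparum in infected red cells (2% hematocrit, 0.05% parasitemia final), exposed to compound two generations (96 h, 37 C, 5% CO2).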
NS1 function inh: blocks influenza NS1 protein function; Potency, µM (top dose mostly 46.1 µM), without a hit: at the top dose activity, positive = more growth; 270,000 tested, 0.4% active; AID 2326; calls by dose curve; note: potency is the fitted concentration of half-maximal effect; actives are rising curves; nearly all actives have a fitted effect of over 50% in size
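Read-out: OD600 growth recovery of NS1-expressing budding yeast. Cells grown overnight at 30C in -URA glucose medium, washed, resuspended and diluted 1:100 in 2% galactose assay medium, pH 6.0. Same strain lacking NS1 served as positive control.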
Shiga inhibitor: inhibitors of Shiga toxin in Vero cells | inhibition, % at 38.7 µM | 290,000 tested, 9.2% active | Vero cells, Shiga toxin protein synthesis inhibition reporter | AID 2315; in the data active = inhibition mostly above about 28%, no sharp cut-off; inactive = mostly below about 43%; note: 0% is about no effect
SARS PLpro yeast: SARS-CoV PLP inhibition in yeast; 330,000 tested, 0.19% active; AID 485353; Potency, µM (highest dose often 32.9 µM), inactives show top-dose activity, positive = growth rescue, hits mostly activators; S. cerevisiae expressing SARS-CoV PLpro, growth rescue; calls by dose curve; note: potency is the fitted concentration of half-maximal effect; 0% is about no effect; nearly all actives have a fitted effect of over 55% in size
* hit, by the source's call; i = inactive; ? = inconclusive; . = not tested or not shown; [ ] = another dose, or the depositor's remark. Only some compounds are listed: those with a hit (about 21% of all), similar ones and a draw of the others. Unless noted, calls come from the whole dose curve; as a rule, active = well fitted inhibition curve with a large enough effect; inconclusive = small, poorly fitted or top-dose-only effect, or another doubt; inactive = no such curve, though single readings can be large or run the other way.

SMILES	Pf growth 48h	CHX counter	Pf growth 96h	NS1 function inh	Shiga inhibitor	SARS PLpro yeast
Cc1ccc(CNC(=O)CCNC(=O)c2ccco2)cc1	34%	12	66%	12%	37	8%
O=c1cc(CN2CCN(Cc3ccccc3)CC2)c2cc(Cl)ccc2o1	0%	-6	?	3%	-22	-2%
C#CCOCCOCCOCCNc1nc(N2CCN(C(=O)[C@H]([C@@H](C)CC)n3cc(CCCN=C(N)N)nn3)CC2)nc(N2CCN(C(=O)[C@H](C)n3cc(CCCN=C(N)N)nn3)CC2)n1	?	-3	0.17µM*	8%	-15	9%
CCOC(=O)[C@H]1[C@H]2COc3ccccc3[C@@H]2N2C(=O)c3ccc(Cl)cc3NC(=O)[C@@]12C	?	.	?	.	.	-1%
Cc1[nH][nH]c(=O)c1C(c1cc([N+](=O)[O-])ccc1O)c1c(C)[nH][nH]c1=O	?	-1	125%	-6%	-12	26%
CN1CCCC(OC(=O)c2ccc(C(C)(C)C)cc2)C1 (stereo not given)	?	18*	i	-4%	28	-1%
COc1ccccc1NC(=O)c1ccc(NC(=O)COC(=O)c2cncc(Br)c2)cc1	.	.	.	.	.	3%
O=C(CSc1nc2c(c(=O)n1-c1ccc(Cl)cc1)SCC2)Nc1ccc2c(c1)OCCO2	?	-3	8%	?	-6	-9%
COc1cccc(/C(C)=N/NC(=O)c2cc(-c3cccnc3)nc3ccccc23)c1	?	1	?	-4%	-10	18%
Cc1ccccc1-c1noc(-c2ccccc2F)n1	.	36*	371%	6%	68*	3%
Cc1ccc2nc(-c3cccc(S(=O)(=O)N4CC(C)OC(C)C4)c3)cn2c1 (stereo not given)	?	17*	-12%	-19%	18	6%
O=C(Nc1ccc2c(c1)OCCO2)c1ccco1	209%	40*	?	1%[9.22 µM]	112*	-15%
CCCNC(=O)N1[C@H]2CC[C@@H]1C(C(=O)OC)=C(c1ccc(F)cc1OCc1ccccc1)C2	?	.	?	.	.	-6%
Nn1c(SCC(=O)NCC2CCCO2)nnc1-c1cc(Cl)ccc1Cl (stereo not given)	-17%	.	25%	.	.	3%
C#CCOCCOCCOCCNc1nc(N2CCN(C(=O)CCCCCCCCCCNC(=O)[C@H](CO)n3cc(CCCSC)nn3)CC2)nc(N2CCN(C(=O)CCCCCCCCCCNC(=O)[C@H](CCCN=C(N)N)n3cc(C[C@@H](C)CC)nn3)CC2)n1	1.5µM*	.	5.2µM*	.	.	0%
Fc1ccccc1N1CCN(C(c2ccccn2)c2nnnn2C2CCCCC2)CC1 (stereo not given)	10µM*	5	-6%	-57%	-8	-5%
CCOc1ccc2c(C)nc(NC3=NC(C)(C)C=C(C)N3)nc2c1	10µM*	4	12µM*	-2%	-8	8%
CCn1cc(C(=O)NCCCN2CCC(C)CC2)c(=O)c2cc(S(=O)(=O)N(C)C3CCCCC3)ccc21	?	-4	?	-15%	-6	1%
O=C(CSc1nnnn1C1CCCC1)c1ccc2c(c1)OCCO2	130%	33*	?	-16%	50	-5%
COc1ccc(OC)c(-c2cc(C3CCN(C(=O)OC(C)(C)C)CC3)[nH]n2)c1	?	15*	10µM*	-6%	44	1%
COc1ccc(C(=O)NC(=S)N(C)C2CCCCC2)cc1	-11%	36*	12µM*	4%	50*	9%
CCOC(=O)COc1c(-c2ccc(OC)cc2)oc2ccccc2c1=O	35%	-3	-6%	-9%	8	-6%
COc1ccc(N2CSC3=C(C#N)C(c4cccs4)CC(=O)N3C2)cc1 (stereo not given)	-27%	18*	-1%	-32%	46	5%
COc1ccc(-c2c(C)c3ccc(OCC(C)=O)cc3oc2=O)cc1	229%	49*	12%	-5%	110*	2%
COc1ccccc1C(=O)NC(=O)Nc1cccc(Cl)c1	63%	49*	?	-2%	130*	-3%
SMILES	Pf growth 48h	CHX counter	Pf growth 96h	NS1 function inh	Shiga inhibitor	SARS PLpro yeast
Nc1nc(-c2ccc3c(c2)CCO3)cs1	124%	38*	?	.	98*	0%
CCOC(=O)c1ccccc1NS(=O)(=O)c1ccc(OCC)cc1	.	15	9.3µM*	-17%	9	-4%
CC(=O)Nc1ccc(C(=O)N2CCN(S(=O)(=O)c3ccc4c(c3)OCCCO4)CC2)cc1	?	.	?	.	.	-4%
CCNc1ccc(C(=O)OCC(=O)Nc2cc(C)on2)cc1[N+](=O)[O-]	3%	.	-28%	.	.	-1%
O=C(Nc1cccc(NC(=O)c2ccco2)c1)c1ccc2c(c1)OCCO2	32%	22	-2%	-3%	43	1%
C/C(=N\Nc1nc2ccccc2s1)c1ccc2c(c1)OCO2	66%	54*	128%	14%	70*	-3%
CC(C)CCC(CCNCc1ccccn1)c1ccc2c(c1)OCO2 (stereo not given)	?	1	10µM*	2%	-7	0%
